Records with an inconclusive call do not appear. The source made the active and inactive calls. Calls follow the shape of the dose curve; as a rule, active = well fitted inhibition curve with a large enough effect in the polarisation, with a control signal flat (not every such curve was filed as active); inconclusive = small, poorly fitted or top-dose-only effect, or effect the other way, or a change in a side signal; inactive = no such curve, though single readings can be large or run the other way; the % refers to the polarisation.
assay: Confirmation of Inhibitors Targeting the Menin-MLL Interaction in MLL Related Leukemias: Competition With Texas Red Labeled MLL-derived Mutant Peptide; details: fluorescence polarization, Texas Red MLL peptide displacement; series mostly up to 94.6 µM; FP change, negative = inhibition: at the top concentration
Method in brief: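 FP competition using menin at 200 nM with Texas Red-labeled mutant MLL peptide (50 nM) plus fluorescein MLL-w.t. peptide (25 nM) in 50 mM Tris-HCl pH 7.5, 50 mM NaCl, 1 mM DTT, 0.05% BSA; compound added, 1 hr ambient; polarization read per label.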
% is scaled to controls: 0 for no effect and ±100 for the full control effect; potency is read from the fitted curve at half-maximal effect.

Row | Structure (SMILES) | FP change, negative = inhibition | Potency
1 | CCOc1ccccc1N(CC(=O)Nc1ccccc1C(=O)N1CCCC1)S(C)(=O)=O | 2.1% (inactive) | 
2 | O=S(=O)(NCCc1c[nH]c2ccccc12)c1ccccc1 | 2.62% [at 288 µM] (inactive) | 
3 | CN(C)c1ccc(C2CC(=O)C=C(Nc3ccccc3N)C2)cc1 (centres undefined) |  | 63.2 µM (active)
4 | CCC(=O)Nc1ccc(-c2cc(-c3ccccc3)nc(-c3ccc(NC(=O)CC)cc3)n2)cc1 |  | 39.8 µM (active)
5 | CCCNC(=O)c1ccc2c(=O)c(O)c(C)[nH]c2c1 | -5.15% (inactive) | 
6 | Cc1ccc(C2=NN(C(=O)c3ccccc3F)C(c3ccccc3F)C2)cc1 (centres undefined) | 43.1% [at 288 µM] (inactive) | 
7 | COc1ccc(CNC(=O)C(c2ccc(O)cc2)N(Cc2ccco2)C(=O)c2snc(C(N)=O)c2N)cc1 (centres undefined) | 35.1% [at 288 µM] (inactive) | 
8 | CC1CN(c2c3c(nc4ncnn24)CCCC3)CC(C)O1 (centres undefined) | -1.82% (inactive) | 
9 | COc1ccccc1CNCC(=O)Nc1ccc(C#N)cc1 | -25.5% [at 288 µM] (inactive) | 
10 | CCC[n+]1c2ccccc2cc2ccccc21 |  | 31.7 µM (active)
11 | CCc1ccccc1NC(=O)COc1cccc(-n2cnnn2)c1 | -3.61% [at 288 µM] (inactive) | 
12 | COc1cccc(OC)c1NC(=O)CN1CCN(C)CC1 | -8.94% (inactive) | 
13 | O=C1C(Cl)=C(NCCN2CCOCC2)C(=O)c2ncccc21 | -21% [at 288 µM] (inactive) | 
14 | O=C1CCNc2c(Cl)cc(Cl)cc21 | 10% (inactive) | 

Reference: PubChem BioAssay AID2782 (National Center for Advancing Translational Sciences (NCATS), 2010)
